# Measurements: PubChem BioAssay (NCATS)
# Records with an inconclusive call do not appear. Calls of active or inactive are those of the source. The call rests on the fitted dose curve; in most records, active means well fitted curve in the direction sought with a large enough effect; inconclusive means small, poorly fitted or top-dose-only effect, or another doubt; inactive means no such curve, though single readings can be large; an effect the other way counts as inactive or inconclusive.
# Biological target: Aldehyde dehydrogenase, mitochondrial (Homo sapiens) (UniProt P05091)
# Test: qHTS for Inhibitors of the Aldehyde Dehydrogenase Family (ALDH2) Primary screen (AID 2061308);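 further: plate controls were vehicle for no effect and reference inhibitor for full effect; nearly all actives have a fitted effect of over 55% in size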
# Conditions: ALDH2 enzyme inhibition qHTS, 1536-well; series mostly up to 56 µM; activity change, negative = inhibition: at the top concentration
SMILES,"activity change, negative = inhibition",Potency
COc1ccc([S+](=O)([O-])N2CCCN([S+](=O)([O-])c3ccc(OC)c(N)c3)CC2)cc1N,2.6% (inactive),–
O=[S+]([O-])(Nc1ccc(-c2nc3ccccc3[nH]2)cc1)c1ccc2c(c1)CCO2,0.446% (inactive),–
COc1cc(N2CCN(C(=S)Nc3cc(C)cc(C)n3)CC2)cc(C(F)(F)F)c1,-13% (inactive),–
O=S(=O)(Nc1cccc2cccnc12)c1ccc(Br)cc1,-8.58% (inactive),–
c1cncc(CNc2ncnc3ccc(-c4cccnc4)cc23)c1,10.5% (inactive),–
NC(=O)c1ccc(-c2noc(-c3cccc(Cl)c3)n2)cc1,-14% (inactive),–
NC(=O)C1CCN(c2nc(-c3cccc([N+](=O)[O-])c3)cs2)CC1,7.11% (inactive),–
Fc1ccccc1-c1nc(NCc2ccc(-c3cccnc3)cc2)c2ccccc2n1,1.85% (inactive),–
COc1ccc(C2Nc3ccccc3C(=O)N2CCO)cc1COc1c(C)cc(NC(C)=O)cc1C (stereo not given),10.5% (inactive),–
Fc1cc(Nc2nc(-c3ccncc3)nc3ccccc23)ccc1-c1cc(F)c(F)c(F)c1,8.17% (inactive),–
CCOC(=O)C1CCN(C(=O)C(C)(C)NC(=O)Nc2cccc(C(=O)OC)c2)CC1,-6.05% (inactive),–
COc1cccc(C2c3c(ncn(-c4ccc(Br)cc4)c3=N)Oc3ccc4ccccc4c32)c1 (stereo not given),-8.06% (inactive),–
O=C(Nc1nc(-c2ccccc2)cs1)c1ccccc1[N+](=O)[O-],-8.74% (inactive),–
Cc1c(P(=S)(c2ccccc2)c2ccccc2)c2ccccc2n1C(=O)Cc1ccccc1,-0.415% (inactive),–
CC1=C(C(=O)N(C)C)C(c2ccccc2Br)N=C(Nc2nc3ccccc3o2)N1 (stereo not given),0.969% (inactive),–
Cc1cc(NS(=O)(=O)c2ccc(C(=O)NCc3ccc(Cl)c(Cl)c3)cc2)no1,17.3% (inactive),–
Cc1ccc(S(=O)(=O)Nc2cnccc2C(=O)Nc2nc(-c3ccc(F)cc3)cs2)cc1,-9.74% (inactive),–
Cc1ccnc(NC(=S)N2CC3CN(c4ncc(C(F)(F)F)cc4Cl)CC3C2)c1 (stereo not given),-11% (inactive),–
Cc1ccc(-c2ccc(=O)n(CC(=O)N(C)C(C)c3cccs3)n2)cc1 (stereo not given),53.2% (inactive),–
Cn1c2cc(B(O)O)sc2c2cnn(Cc3c(F)cccc3F)c(=O)c21,2.55% (inactive),–

SMILES,"activity change, negative = inhibition",Potency
NC(=O)c1c(NC(=O)c2ccncn2)sc2c1CCCC2,–,inactive
c1ccc(-c2cnc(Nc3ccc(OCCN4CCCC4)cc3)s2)cc1,13.9% (inactive),–
CC(C)(C)OC(=O)n1c2ccsc2c2cnn(Cc3ccccc3F)c(=O)c21,5.25% (inactive),–
OC1C=C2C3CN(Cc4cc5c(cc43)OCO5)C2CC1O (stereo not given),1.35% (inactive),–
COc1ccc(CN2C(=O)c3ccccc3NC2c2ccc(OC)c(COc3c(C)cc(NC(C)=O)cc3C)c2)cc1 (stereo not given),4.48% (inactive),–
COc1ccc(NS(=O)(=O)c2ccccc2C(=O)O)cc1,5.47% (inactive),–
Cc1cnc(-c2ccccc2C2COC2)nc1NCc1ccc(-c2cccnc2)cc1,–,inactive
Oc1cccc2cc(Nc3ccccc3)cnc12,-12.5% (inactive),–
COC(=O)N[C@H](C(=O)N1[C@@H]2CC[C@@H](C2)[C@H]1c1nc2ccc(-c3ccc4c(c3)C(F)(F)c3cc(-c5cnc([C@@H]6CCC7(CC7)N6C(=O)[C@@H](NC(=O)OC)C(C)C)[nH]5)ccc3-4)cc2[nH]1)C(C)C,0.0958% [at 28 µM] (inactive),–
Oc1cccc2cc(CNc3ccccc3F)cnc12,6.86% (inactive),–
C=C1C(=O)OC2CC(C)C(CCC(C)O)=CCC12 (stereo not given),2.67% (inactive),–
COc1ccccc1NC(=O)C1=C(C)NC(Nc2nc3ccccc3o2)=NC1c1ccccc1Br (stereo not given),2.34% (inactive),–
Cc1csc(CNc2ncnc3ccc(-c4ccccc4Cl)cc23)c1,-9.34% (inactive),–
CN(CCc1cccs1)c1ncnc2ccc(-c3ccc4c(c3)OCO4)cc12,-11.1% (inactive),–
CC(=O)N1CCN(C(=O)COC(=O)c2ccc([S+](C)(=O)[O-])c([N+](=O)[O-])c2)CC1,-3.72% (inactive),–
Cn1c2cc(C#N)sc2c2cnn(Cc3ccccc3F)c(=O)c21,–,inactive
Cc1ccc(S(=O)(=O)n2cc(C(=O)Nc3ccc(-c4ccccc4)cc3)c3ccccc32)cc1,-5.5% (inactive),–
Cc1ccc(S(=O)(=O)Nc2cnccc2C(=O)Nc2ccc(-c3nc4ccccc4[nH]3)cc2)cc1,6.54% (inactive),–
Nc1ccc(-c2ccc(NC(=O)c3cccs3)cn2)cc1,1.81% (inactive),–
O=S(=O)(c1ccc2c(c1)OCCO2)N1CCN(S(=O)(=O)c2ccc(Cl)cc2F)CC1,6.94% (inactive),–

# Biological target: Retinaldehyde dehydrogenase 3 (Homo sapiens) (UniProt P47895)
# Test: qHTS for Inhibitors of the Aldehyde Dehydrogenase Family (ALDH1A3) Primary screen (AID 2061315);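 further: plate controls were DMSO vehicle for no effect and reference inhibitor for full effect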
# Conditions: ALDH inhibition qHTS; series mostly up to 56 µM; activity change, negative = inhibition: at the top concentration
SMILES,"activity change, negative = inhibition",Potency
COc1ccc([S+](=O)([O-])N2CCCN([S+](=O)([O-])c3ccc(OC)c(N)c3)CC2)cc1N,-2.38% (inactive),–
O=[S+]([O-])(Nc1ccc(-c2nc3ccccc3[nH]2)cc1)c1ccc2c(c1)CCO2,3.63% (inactive),–
COc1cc(N2CCN(C(=S)Nc3cc(C)cc(C)n3)CC2)cc(C(F)(F)F)c1,14.8% (inactive),–
O=S(=O)(Nc1cccc2cccnc12)c1ccc(Br)cc1,-24.1% (inactive),–
c1cncc(CNc2ncnc3ccc(-c4cccnc4)cc23)c1,-13.4% (inactive),–
NC(=O)c1ccc(-c2noc(-c3cccc(Cl)c3)n2)cc1,6.99% (inactive),–
NC(=O)C1CCN(c2nc(-c3cccc([N+](=O)[O-])c3)cs2)CC1,-5.45% (inactive),–
Fc1ccccc1-c1nc(NCc2ccc(-c3cccnc3)cc2)c2ccccc2n1,-9.19% (inactive),–
COc1ccc(C2Nc3ccccc3C(=O)N2CCO)cc1COc1c(C)cc(NC(C)=O)cc1C (stereo not given),-7.03% (inactive),–
Fc1cc(Nc2nc(-c3ccncc3)nc3ccccc23)ccc1-c1cc(F)c(F)c(F)c1,-6.54% (inactive),–
CCOC(=O)C1CCN(C(=O)C(C)(C)NC(=O)Nc2cccc(C(=O)OC)c2)CC1,2.52% (inactive),–
COc1cccc(C2c3c(ncn(-c4ccc(Br)cc4)c3=N)Oc3ccc4ccccc4c32)c1 (stereo not given),-7.16% (inactive),–
O=C(Nc1nc(-c2ccccc2)cs1)c1ccccc1[N+](=O)[O-],4.75% (inactive),–
Cc1c(P(=S)(c2ccccc2)c2ccccc2)c2ccccc2n1C(=O)Cc1ccccc1,3.07% (inactive),–
CC1=C(C(=O)N(C)C)C(c2ccccc2Br)N=C(Nc2nc3ccccc3o2)N1 (stereo not given),6.4% (inactive),–
Cc1cc(NS(=O)(=O)c2ccc(C(=O)NCc3ccc(Cl)c(Cl)c3)cc2)no1,0.512% (inactive),–
Cc1ccc(S(=O)(=O)Nc2cnccc2C(=O)Nc2nc(-c3ccc(F)cc3)cs2)cc1,25.9% (inactive),–
Cc1ccnc(NC(=S)N2CC3CN(c4ncc(C(F)(F)F)cc4Cl)CC3C2)c1 (stereo not given),-13.8% (inactive),–
Cc1ccc(-c2ccc(=O)n(CC(=O)N(C)C(C)c3cccs3)n2)cc1 (stereo not given),-20.8% (inactive),–
Cn1c2cc(B(O)O)sc2c2cnn(Cc3c(F)cccc3F)c(=O)c21,-11.7% (inactive),–

SMILES,"activity change, negative = inhibition",Potency
NC(=O)c1c(NC(=O)c2ccncn2)sc2c1CCCC2,–,inactive
c1ccc(-c2cnc(Nc3ccc(OCCN4CCCC4)cc3)s2)cc1,4.04% (inactive),–
CC(C)(C)OC(=O)n1c2ccsc2c2cnn(Cc3ccccc3F)c(=O)c21,-6.12% (inactive),–
OC1C=C2C3CN(Cc4cc5c(cc43)OCO5)C2CC1O (stereo not given),4.89% (inactive),–
COc1ccc(CN2C(=O)c3ccccc3NC2c2ccc(OC)c(COc3c(C)cc(NC(C)=O)cc3C)c2)cc1 (stereo not given),-2.82% (inactive),–
COc1ccc(NS(=O)(=O)c2ccccc2C(=O)O)cc1,-5.23% (inactive),–
Cc1cnc(-c2ccccc2C2COC2)nc1NCc1ccc(-c2cccnc2)cc1,–,inactive
Oc1cccc2cc(Nc3ccccc3)cnc12,12.8% (inactive),–
COC(=O)N[C@H](C(=O)N1[C@@H]2CC[C@@H](C2)[C@H]1c1nc2ccc(-c3ccc4c(c3)C(F)(F)c3cc(-c5cnc([C@@H]6CCC7(CC7)N6C(=O)[C@@H](NC(=O)OC)C(C)C)[nH]5)ccc3-4)cc2[nH]1)C(C)C,6.65% [at 28 µM] (inactive),–
Oc1cccc2cc(CNc3ccccc3F)cnc12,19.8% (inactive),–
C=C1C(=O)OC2CC(C)C(CCC(C)O)=CCC12 (stereo not given),-26.7% (inactive),–
COc1ccccc1NC(=O)C1=C(C)NC(Nc2nc3ccccc3o2)=NC1c1ccccc1Br (stereo not given),7.18% (inactive),–
Cc1csc(CNc2ncnc3ccc(-c4ccccc4Cl)cc23)c1,3.81% (inactive),–
CN(CCc1cccs1)c1ncnc2ccc(-c3ccc4c(c3)OCO4)cc12,1.93% (inactive),–
CC(=O)N1CCN(C(=O)COC(=O)c2ccc([S+](C)(=O)[O-])c([N+](=O)[O-])c2)CC1,0.785% (inactive),–
Cn1c2cc(C#N)sc2c2cnn(Cc3ccccc3F)c(=O)c21,–,inactive
Cc1ccc(S(=O)(=O)n2cc(C(=O)Nc3ccc(-c4ccccc4)cc3)c3ccccc32)cc1,5.52% (inactive),–
Cc1ccc(S(=O)(=O)Nc2cnccc2C(=O)Nc2ccc(-c3nc4ccccc4[nH]3)cc2)cc1,7.31% (inactive),–
Nc1ccc(-c2ccc(NC(=O)c3cccs3)cn2)cc1,-6.86% (inactive),–
O=S(=O)(c1ccc2c(c1)OCCO2)N1CCN(S(=O)(=O)c2ccc(Cl)cc2F)CC1,8.04% (inactive),–
